Reference: PubChem BioAssay (EPA / NIEHS)
Several values for one entry are separate records, joined by “and”; a condition that tells them apart may be missing. Equal values may be shown once. Where a structure was tested more than once in an assay, its records may differ in their call. Activity calls are given as the source filed them. How the source made its calls: active means hit-call score of the fitted dose curve at least 0.9, where 1 is the maximum; inactive means score below 0.9.

How the values were obtained:
[1] = BSK_LPS_SRB: Viability Assessment in the BioMAP Diversity Plus: LPS Assay (AID 2283079); conditions: primary human HUVEC with PBMC;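 further: total protein by sulforhodamine B absorbance as a cytotoxicity measure; measured one day after compound addition; fitted in both directions against DMSO so loss or gain of signal counts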
Method in brief: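 Readout is SRB absorbance at 560 nm (0.1% stain, TCA-fixed parallel cultures) as a total-protein cytotoxicity measure. Cells: primary human umbilical vein endothelium plus peripheral blood mononuclear cells, 24 h after chemical exposure; DMSO served as baseline.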

[2] = read-out: Interleukin-1 alpha (IL1a), IL1A (gene 3552); test: BSK_LPS_IL1a: BioMAP Diversity Plus: LPS Assay for Interleukin-1 alpha (IL1a) Biomarker Activity (AID 2283080); conditions: primary human HUVEC with PBMC; actives raise or lower the signal
Method in brief: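 ELISA read-out of IL-1 alpha from a human primary vascular co-culture (endothelium plus PBMC) under LPS, sampled 24 hours post-dosing. Activity was fitted in both directions relative to DMSO controls.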

[3] = read-out: Monocyte Chemoattractant Protein-1 (MCP1), CCL2 (gene 6347); test: BSK_LPS_MCP1: BioMAP Diversity Plus: LPS Assay for Monocyte Chemoattractant Protein-1 (MCP1) Biomarker Activity (AID 2283081); conditions: primary human HUVEC with PBMC; actives raise or lower the signal;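 on AC50: secreted MCP-1 protein quantified by ELISA in culture supernatant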
Method in brief: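 Human endothelial–PBMC co-cultures were dosed with chemical, then LPS-driven MCP-1 levels were quantified by ELISA at 24 h. Activity in either direction was fitted versus DMSO negative control.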

[4] = BSK_LPS_PGE2: BioMAP Diversity Plus: LPS Assay for Prostaglandin E2 (PGE2) Biomarker Activity (AID 2283082); conditions: primary human HUVEC with PBMC; actives raise or lower the signal;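 on AC50: secreted prostaglandin E2 measured by ELISA in LPS-stimulated co-culture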
Method in brief: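 HUVEC plus PBMC co-culture stimulated with LPS; secreted PGE2 quantified by ELISA 24 h after chemical dosing. Activity fitted bidirectionally against DMSO as negative control and baseline; parallel SRB total-protein staining served as cytotoxicity check.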

[5] = read-out: Tissue Factor, F3 (gene 2152); test: BSK_LPS_TissueFactor: BioMAP Diversity Plus: LPS Assay for Tissue Factor Biomarker Activity (AID 2283084); conditions: primary human HUVEC with PBMC; actives raise or lower the signal
Method in brief: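 ELISA signal for cell-surface Tissue Factor (CD142) was read 24 h after compound dosing of an LPS-stimulated human endothelial–PBMC primary co-culture. Gain or loss of signal was scored relative to DMSO.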

[6] = read-out: Tumor necrosis factor (Homo sapiens) (UniProt P01375); test: BSK_LPS_TNFa: BioMAP Diversity Plus: LPS Assay for Tumour Necrosis Factor alpha (TNFa) Biomarker Activity (AID 2283085); conditions: primary human HUVEC with PBMC; actives raise or lower the signal
Method in brief: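 Human umbilical vein endothelial cells co-cultured with PBMC were exposed to test chemical and TNFa measured by ELISA 24 h after dosing. Bidirectional curve fitting was done relative to DMSO as negative control and baseline.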

[7] = read-out: Vascular cell adhesion molecule 1 (VCAM1), VCAM1 (gene 7412); test: BSK_LPS_VCAM1: BioMAP Diversity Plus: LPS Assay for Vascular cell adhesion molecule 1 (VCAM1) Biomarker Activity (AID 2283086); conditions: primary human HUVEC with PBMC; actives raise or lower the signal
Method in brief: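 Human umbilical vein endothelial cells co-cultured with peripheral blood mononuclear cells under LPS stimulation were exposed to test chemical for 24 h. VCAM-1 levels were then measured by ELISA, with bidirectional curve fitting relative to DMSO as negative control and baseline.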

CD38, CD38 (gene 952) = test: BSK_SAg_CD38: BioMAP Diversity Plus: SAg Assay for CD38 Biomarker Activity (AID 2283087); conditions: primary human HUVEC with PBMC; actives raise or lower the signal
Method in brief: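 Fluorescence ELISA of cell-surface CD38 served as the read-out, with either increase or decrease fitted against DMSO controls. Cells were a human umbilical vein endothelium plus PBMC co-culture under SEB/TSST-1 stimulation, measured 24 h after dosing.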

CD40, CD40 (gene 958) = test: BSK_SAg_CD40: BioMAP Diversity Plus: SAg Assay for CD40 Biomarker Activity (AID 2283088); conditions: primary human HUVEC with PBMC; actives raise or lower the signal
Method in brief: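 Compounds were dosed onto a human primary endothelial–PBMC co-culture, and after 24 h CD40 was quantified by ELISA using a fluorescence signal. Activity in either direction was fitted relative to DMSO.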

CD69, CD69 (gene 969) = test: BSK_SAg_CD69: BioMAP Diversity Plus: SAg Assay for CD69 Biomarker Activity (AID 2283089); conditions: primary human HUVEC with PBMC; actives raise or lower the signal;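 on AC50: cell surface CD69 protein quantified by ELISA with fluorescence detection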
Method in brief: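 Values derive from bidirectional fitting relative to DMSO vehicle. Cells: umbilical vein endothelium plus peripheral blood mononuclear cells, treated 24 h before fluorescent ELISA for CD69.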

[8] = read-out: Monocyte Chemoattractant Protein-1 (MCP1), CCL2 (gene 6347); test: BSK_SAg_MCP1: BioMAP Diversity Plus: SAg Assay for Monocyte Chemoattractant Protein-1 (MCP1) Biomarker Activity (AID 2283090); conditions: primary human HUVEC with PBMC; actives raise or lower the signal
Method in brief: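 MCP-1 levels in the endothelial–PBMC SAg co-culture were quantified by ELISA at 24 h post-dosing; both increases and decreases versus DMSO scored. Cytotoxicity monitored by SRB total protein in parallel cultures.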

[9] = read-out: E-selectin (Homo sapiens) (UniProt P16581); test: BSK_SAg_Eselectin: BioMAP Diversity Plus: SAg Assay for Eselectin Biomarker Activity (AID 2283091); conditions: primary human HUVEC with PBMC; actives raise or lower the signal
Method in brief: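 Co-culture: HUVEC + PBMC. Dose compound; 24 h. ELISA for E-selectin. Bidirectional fit vs DMSO.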

[10] = read-out: Monokine induced gamma interferon (MIG), CXCL9 (gene 4283); test: BSK_SAg_MIG: BioMAP Diversity Plus: SAg Assay for Monokine induced gamma interferon (MIG) Biomarker Activity (AID 2283092); conditions: primary human HUVEC with PBMC; actives raise or lower the signal
Method in brief: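 Values reflect bidirectional fitting of ELISA-measured MIG against DMSO vehicle, taken 24 h after dosing of a co-culture of human umbilical vein endothelial cells and peripheral blood mononuclear cells.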

[11] = BSK_SAg_PBMCCytotoxicity: PBMC Cytotoxicity Assessment in the BioMAP Diversity Plus: SAg Assay (AID 2283093); conditions: primary human HUVEC with PBMC;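 further: PBMC viability measured as Alamar Blue reduction fluorescence at 546/580 nm; fitted both ways against DMSO so a hit may be loss or gain of signal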;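 on AC50: PBMC superantigen activated with SEB plus TSST-1 one hour after compound addition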
Method in brief: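 Compound added to 75,000 PBMC/well for 1 h; SEB and TSST-1 then added at 20 ng/mL final each; 90 h incubation; Alamar Blue 6 h; read 546/580 nm ex/em. Activity fitted bidirectionally relative to DMSO baseline.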

[12] = read-out: Interleukin-8 (IL8), CXCL8 (gene 3576); test: BSK_SAg_IL8: BioMAP Diversity Plus: SAg Assay for Interleukin-8 (IL8) Biomarker Activity (AID 2283094); conditions: primary human HUVEC with PBMC; actives raise or lower the signal
Method in brief: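 Human umbilical vein endothelial cells co-cultured with peripheral blood mononuclear cells; IL-8 measured by ELISA 24 h after chemical dosing. Bidirectional concentration-response fitting used DMSO as negative control and activity baseline.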

[13] = BSK_SAg_Proliferation: Cell Proliferation Assessment in the BioMAP Diversity Plus: SAg Assay (AID 2283095); conditions: primary human HUVEC with PBMC;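 further: relative cell number as total protein by SRB absorbance in sub-confluent culture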
Method in brief: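 Human umbilical vein endothelial cells co-cultured with peripheral blood mononuclear cells; total protein measured by sulforhodamine B staining (0.1% SRB after 10% TCA fixation), absorbance at 560 nm, at 96 h. Bidirectional fit against DMSO baseline.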

Measured: AC50

Chain of Tumor necrosis factor (Homo sapiens) (P01375 whole entry, looked up): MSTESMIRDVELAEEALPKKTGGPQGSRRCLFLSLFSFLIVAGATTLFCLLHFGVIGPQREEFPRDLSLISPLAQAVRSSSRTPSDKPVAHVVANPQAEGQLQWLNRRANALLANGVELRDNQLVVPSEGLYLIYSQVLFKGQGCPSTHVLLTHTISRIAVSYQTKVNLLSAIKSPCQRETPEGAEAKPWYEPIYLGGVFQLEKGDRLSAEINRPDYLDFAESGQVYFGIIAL
Chain of E-selectin (Homo sapiens) (P16581 whole entry, looked up): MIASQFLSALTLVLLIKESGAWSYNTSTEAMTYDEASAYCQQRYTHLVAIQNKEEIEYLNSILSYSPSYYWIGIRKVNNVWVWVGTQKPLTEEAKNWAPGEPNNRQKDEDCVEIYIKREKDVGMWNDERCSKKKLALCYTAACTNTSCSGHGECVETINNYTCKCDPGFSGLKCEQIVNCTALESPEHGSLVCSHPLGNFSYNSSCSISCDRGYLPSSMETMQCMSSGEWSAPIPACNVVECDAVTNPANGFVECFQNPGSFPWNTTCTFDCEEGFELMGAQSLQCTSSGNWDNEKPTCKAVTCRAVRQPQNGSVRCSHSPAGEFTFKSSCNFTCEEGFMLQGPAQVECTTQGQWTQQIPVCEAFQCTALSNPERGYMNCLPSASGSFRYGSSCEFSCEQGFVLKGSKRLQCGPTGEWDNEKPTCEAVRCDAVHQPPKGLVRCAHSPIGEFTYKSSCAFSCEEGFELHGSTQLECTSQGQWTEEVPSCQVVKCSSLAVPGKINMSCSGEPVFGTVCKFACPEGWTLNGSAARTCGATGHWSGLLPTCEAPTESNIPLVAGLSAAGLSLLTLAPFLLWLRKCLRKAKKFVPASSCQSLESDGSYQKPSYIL

Nc1ccc(N)c(Cl)c1
inactive: [6] | [12]
active: [1] 25.9 µM and 32.6 µM | [2] 4.62 µM and 33.4 µM | [3] 32.7 µM and 32.2 µM | [4] 20 µM and 13 µM | [5] 3.97 µM and 3.44 µM | [6] 11.6 µM | [7] 5.43 µM and 5.78 µM | CD38, CD38 (gene 952) 15.9 µM | CD40, CD40 (gene 958) 26.4 µM and 21.7 µM | CD69, CD69 (gene 969) 22.9 µM and 18.4 µM | [8] 30.8 µM and 31.3 µM | [9] 19.4 µM and 22.2 µM | [10] 30.4 µM and 31.3 µM | [11] 16.4 µM and 15.4 µM | [12] 30.8 µM | [13] 14.8 µM and 12.7 µM

CO[Si](OC)(OC)c1ccccc1
inactive: all assays above

c1ccc2c(c1)ccc1cc3c(ccc4ccccc43)cc12
active: [5] 34.2 nM
inactive: [1] | [2] | [3] | [4] | [5] | [6] | [7] | CD38, CD38 (gene 952) | CD40, CD40 (gene 958) | CD69, CD69 (gene 969) | [8] | [9] | [10] | [11] | [12] | [13]

CCCCCCCCc1ccc(Nc2ccc(CCCCCCCC)cc2)cc1
active: [9] 73.1 nM
inactive: all other assays above
